Test results published in the supplement of paper PMC12350171.
Where a name gives a salt, the structure may show the parent alone. Values without a mark were called inactive.

Assays:
Details in all cases: 20 µM
[1] = test system: Salmonella enterica typhimurium; test: growth AUC normalised to DMSO control (fraction of control); higher = less growth inhibition, active = hit call of the paper
Procedure, shortened: (§1)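 Pathogens were passaged twice under anaerobic conditions, then inoculated into pre-reduced mGAM plates at a starting OD578 of 0.01, with compound at 20 μM and 1% DMSO, and sealed with breathable membranes. For Haemophilus parainfluenzae, the medium was supplemented with hemin and NAD. OD578 was read every hour for 24 h in three biological replicates. Growth-curve AUC was calculated by the trapezoidal rule up to the exponential-to-stationary transition and normalised to DMSO controls on the same plate.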

Shigella flexneri = test: as above
Procedure, shortened: as §1

Vibrio cholerae = test: as above
Procedure, shortened: as §1

[2] = test system: Yersinia pseudotuberculosis; test: as above
Procedure, shortened: as §1

P. vulgatus RND KO = test: growth AUC normalised to DMSO control (median) (fraction of control); higher = less growth inhibition, active = hit call of the paper
Procedure, shortened: (§2)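 For normalised area under the curve, growth curves were truncated at entry into stationary phase, integrated by the trapezoidal rule and divided against vehicle wells on the same plate. The curves came from strains passaged twice overnight without oxygen and then grown in mGAM in 96-well plates at a starting OD578 of 0.01. Each well held an approved-drug library compound at 20 μM with 1% DMSO, and OD578 was read hourly for 24 h in an anaerobic incubator. Values are medians of three biological replicates.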

P. vulgatus WT = test: as above
Procedure, shortened: as §2

[3] = test system: S. enterica typhimurium WT; test: as above
Procedure, shortened: as §2

[4] = test system: S. enterica typhimurium tolC KO; test: as above
Procedure, shortened: as §2
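For growth AUC normalised to DMSO control (median) in this document: active when median AUC fell below 0.1.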

SMILES	growth AUC normalised to DMSO control [1]	growth AUC normalised to DMSO control (Shigella flexneri)	growth AUC normalised to DMSO control (Vibrio cholerae)	growth AUC normalised to DMSO control [2]	growth AUC normalised to DMSO control (P. vulgatus RND KO)	growth AUC normalised to DMSO control (P. vulgatus WT)	growth AUC normalised to DMSO control [3]	growth AUC normalised to DMSO control [4]
CC(N)CCCC(C)(C)O (stereo not given) [Heptaminol hydrochloride]	1	0.999	0.986	0.997	1.01	1.05	1.01	0.996
Cc1c(N(C)CS(=O)(=O)O)c(=O)n(-c2ccccc2)n1C [Dipyrone sodium salt]	1.02	1.03	1.09	1.02	0.999	0.996	1.01	0.999
NC[C@H]1CC[C@H](C(=O)O)CC1 [Tranexamic acid]	1	1.01	1.04	1.02	1.04	1.04	1	1
CN1CCC(=C2c3ccccc3CCc3sccc32)CC1 [Pizotifen malate]	0.992	0.976	0.873 (active)	0.998	0.965	0.973	0.994	0.963
CN(C)CCOC(=O)C(c1ccccc1)C1(O)CCCC1 (stereo not given) [Cyclopentolate hydrochloride]	1.02	1.01	1	1.02	0.98	0.993	0.999	1
CCc1nn(CCCN2CCN(c3cccc(Cl)c3)CC2)c(=O)n1CCOc1ccccc1 [Nefazodone hydrochloride]	1	0.985	0.932	1.01	0.928	0.922	1	0.894
C[C@@H](c1ncncc1F)[C@](O)(Cn1cncn1)c1ccc(F)cc1F [Voriconazole]	0.984	0.959	0.955	1	1.02	1.02	1	0.998
CC(=O)S[C@@H]1CC2=CC(=O)CC[C@]2(C)[C@H]2CC[C@@]3(C)[C@@H](CC[C@@]34CCC(=O)O4)[C@H]12 [Spironolactone]	0.983	0.981	0.954	1.02	1.02	1.02	0.998	0.981
CC1=C(C(=O)O)N2C(=O)[C@@H](NC(=O)[C@H](N)c3ccc(O)cc3)[C@H]2SC1 [Cefadroxil]	0.979	0.937	0.967	0.997	1.01	1	0.996	0.982
CN1CCCC(n2nc(Cc3ccc(Cl)cc3)c3ccccc3c2=O)CC1 (stereo not given) [Azelastine hydrochloride]	1.01	0.989	0.932	0.969	1.01	1	1	0.935
COc1cc([S+](C)[O-])ccc1-c1nc2cccnc2[nH]1 (stereo not given) [Sulmazole]	1.02	1.03	1.04	1.02	1.07	1.08	0.999	0.987
NCCNCCNCCNCCN [Tetraethylenepentamine pentahydrochloride]	0.99	0.972	0.979	0.998	0.998	0.995	1.01	1
CCOC(=O)c1ccc(OC(=O)CCCCCNC(=N)N)cc1 [Gabexate mesilate]	0.993	0.973	0.987	0.932	0.985	1	1	0.325
CCCCC1C(=O)N(c2ccccc2)N(c2ccccc2)C1=O [Phenylbutazone]	1.01	0.991	0.973	1.01	1.03	1.07	1	0.964
CCN(CC)CCOC(=O)C(Cc1cccc2ccccc12)CC1CCCO1 (stereo not given) [Nafronyl oxalate]	0.985	0.977	0.943	0.992	0.993	0.989	0.994	0.959
CC(=O)c1ccc(S(=O)(=O)NC(=O)NC2CCCCC2)cc1 [Acetohexamide]	1	0.998	0.984	0.989	0.949	1	0.996	0.994
CN(C)CCCO[C@@H]1[C@H]2OC(C)(C)O[C@H]2O[C@@H]1[C@H](O)CO [Amiprilose hydrochloride]	0.904	1	0.986	0.997	0.969	0.966	1.01	1
CCc1cccc(CC)c1NC(=O)CN(CC(=O)O)CC(=O)O [Etifenin]	0.985	0.99	0.989	0.999	0.998	1.01	1	0.993
COc1ccccc1OCC(O)COC(N)=O (stereo not given) [Methocarbamol]	0.986	0.981	0.94	0.979	0.993	1.03	1	1
CCOC(=O)[C@H](CCc1ccccc1)N[C@@H](C)C(=O)N1Cc2ccccc2C[C@H]1C(=O)O [Quinapril hydrochloride]	0.986	0.967	0.988	1.01	0.995	0.982	0.982	0.996
C[C@H](N)[C@H](O)c1cccc(O)c1 [Metaraminol bitartrate]	0.992	0.972	0.984	1.01	0.993	0.989	0.994	1
CCOC(=O)C1=C(C)NC(C)=C(C(=O)OC)C1c1cccc([N+](=O)[O-])c1 (stereo not given) [Nitrendipine]	1.04	1	1.06	1.01	1.09	1.04	0.996	0.982
C1CCC(C(CC2CCCCN2)C2CCCCC2)CC1 (stereo not given) [Perhexiline maleate]	0.983	0.977	0.931	1.01	0.915	0.954	0.994	0.945
CC(C)(C#N)c1cc(Cn2cncn2)cc(C(C)(C)C#N)c1 [Anastrozole]	1.02	1.07	1.04	0.696	1.09	1.06	0.991	0.996
CN(C)/N=N/c1[nH]cnc1C(N)=O [Dacarbazine]	0.989	0.976	0.994	1	1.04	1.03	0.997	1
NNCCc1ccccc1 [Phenelzine sulfate]	1.03	1.05	1.03	1.02	1.1	1.16	0.994	0.955
Nc1ccc(C(=O)NCC(=O)O)cc1 [Aminohippuric acid]	1.03	0.989	0.998	0.997	0.992	1.01	1.01	0.999
Clc1ccc(COC(Cn2ccnc2)c2ccc(Cl)cc2Cl)cc1 (stereo not given) [Econazole nitrate]	0.977	0.987	0.962	1.01	0.899	0.902	1	0.912
CCN1CCCC(OC(=O)C(c2ccccc2)c2ccccc2)C1 (stereo not given) [Piperidolate hydrochloride]	1.01	1.02	1.03	0.967	1.03	1.04	0.998	0.976
COC(=O)Nc1nc2ccc(SC(C)C)cc2[nH]1 [Methiazole]	1.01	1	0.999	1.01	0.992	1.04	0.997	0.994
